The list is not random: actives were taken first. Their share in the collection is about 3%.
TSG101-PTAP inh: blocks PTAP/TSG101 interaction to inhibit HIV-1 budding. Q99816. Fluorescence polarization, FITC-PTAP peptide / Tsg101 binding. Potency, µM (top dose mostly 115 µM), without a hit: at the top dose activity change, negative = inhibition, actives largely listed as inhibitors. 340,000 tested, under 10 active; active means well fitted inhibition curve with a large enough effect in the main read-out, with a control signal flat, not every such curve was filed as active; inconclusive means small, poorly fitted or top-dose-only effect, or effect the other way, or a change in a side signal; inactive means no such curve, though single readings can be large or run the other way; further: potency means the concentration at half of the fitted maximal effect; % of control where 0% means no effect
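Fluorescence anisotropy tracks displacement of a FITC-tagged PTAP peptide (50 nM) from the Tsg101 binding domain (10 uM), following a 20 min room-temperature incubation at pH 7.5.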
VDR inh: vitamin D3 receptor (human) inhibition | AID 504847 | VDR-SRC2-3 peptide fluorescence polarization, 2 h | 0.93% of 400,000 active | Potency, µM, without a hit: max response, negative = inhibition, actives largely listed as inhibitors | P11473; further: potency means the concentration at half of the fitted maximal effect; on the % scale 0 is the no-effect control and ±100 the full control effect
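Measured by FP: displacement of SRC2-3 coactivator peptide from VDR by library compounds, following a two-hour ambient incubation.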
GCN5L2 inh-1: inhibitors of human GCN5L2 histone acetyltransferase; GCN5L2 HAT assay, ThioGlo1 CoA-SH fluorescence; Potency, µM (top dose mostly 58.9 µM), without a hit: at the top dose activity change, negative = inhibition, most hits filed as inhibitors; 0.21% of 390,000 active; AID 504327; further: potency means the concentration at half of the fitted maximal effect; on the % scale 0 is the no-effect control and ±100 the full control effect
Target sequence (Q92830 whole entry, looked up): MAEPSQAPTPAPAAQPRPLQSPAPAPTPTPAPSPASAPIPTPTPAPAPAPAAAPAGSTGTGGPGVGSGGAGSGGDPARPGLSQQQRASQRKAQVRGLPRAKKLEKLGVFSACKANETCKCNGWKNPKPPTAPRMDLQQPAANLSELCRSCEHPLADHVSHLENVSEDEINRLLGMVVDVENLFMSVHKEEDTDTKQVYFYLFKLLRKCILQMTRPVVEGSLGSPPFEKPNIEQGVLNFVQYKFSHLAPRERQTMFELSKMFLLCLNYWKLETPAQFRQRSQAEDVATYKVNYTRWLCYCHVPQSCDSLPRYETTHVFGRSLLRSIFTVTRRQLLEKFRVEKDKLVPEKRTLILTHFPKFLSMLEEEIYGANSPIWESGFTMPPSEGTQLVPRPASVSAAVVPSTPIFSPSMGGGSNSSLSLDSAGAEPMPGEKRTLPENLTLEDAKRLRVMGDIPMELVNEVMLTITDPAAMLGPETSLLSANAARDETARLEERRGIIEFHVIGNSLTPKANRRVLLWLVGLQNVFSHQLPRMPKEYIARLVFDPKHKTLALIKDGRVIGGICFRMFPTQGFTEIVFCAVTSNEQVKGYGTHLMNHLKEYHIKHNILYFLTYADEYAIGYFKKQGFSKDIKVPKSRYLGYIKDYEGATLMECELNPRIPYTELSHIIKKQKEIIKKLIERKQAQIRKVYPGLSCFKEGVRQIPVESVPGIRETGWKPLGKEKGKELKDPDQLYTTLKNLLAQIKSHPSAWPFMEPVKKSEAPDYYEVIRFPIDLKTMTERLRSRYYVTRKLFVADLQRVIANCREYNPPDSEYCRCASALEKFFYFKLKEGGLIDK
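Compounds, pin-transferred from DMSO stocks, meet 20nM GCN5L2 for 15 min before the reaction begins with H3(1-25) peptide (75uM) and acetyl-CoA (70uM). Thiol-reactive ThioGlo1 reports CoA release over 20 min at room temperature.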
PLK1 PBD inh: PLK1 (human) polo-box domain binding inhibition | P53350 | Plk1 PBD binding of FITC phosphopeptide, fluorescence polarization | Potency, µM, for inactives: max response, negative = inhibition, hits mostly inhibitors | 2.8% of 360,000 active | AID 720504; further: potency means the concentration at half of the fitted maximal effect; series mostly up to about 57 µM; on the % scale 0 is the no-effect control and ±100 the full control effect; nearly all actives have a fitted effect of over 65% in size
USP1-UAF1 inh: blocks the human USP1/UAF1 deubiquitinase complex. recombinant USP1/UAF1, Ub-Rhodamine cleavage fluorescence. Potency, µM (series often up to 57.1 µM), for the others: at the top dose activity change, negative = inhibition, most hits filed as inhibitors. 0.23% of 390,000 active; further: potency means the concentration at half of the fitted maximal effect; on the % scale 0 is the no-effect control and ±100 the full control effect; nearly all actives have a fitted effect of over 60% in size
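In this screen, compounds sit with the deubiquitinase complex (1nM) for 15 min at room temperature before Ub-Rho is added at 150nM final. Fluorescence rise is then followed for 6 reads every 60 seconds.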
GCN5L2 inh-2: human KAT2A HAT inhibition, hit confirmation | shares compounds with GCN5L2 inh-1 | GCN5L2 HAT, ThioGlo1 CoA fluorescence, 20 min | Potency, µM, usual class: inhibitors | 70% of 140 active | AID 588347
Numbers without * were called inactive; ? = inconclusive; · = not tested or not shown; [ ] = remark or other dose. Unless noted, the call rests on the fitted dose curve; in most records, active means well fitted curve in the direction sought with a large enough effect; inconclusive means small, poorly fitted or top-dose-only effect, or another doubt; inactive means no such curve, though single readings can be large; an effect the other way counts as inactive or inconclusive.

SMILES	TSG101-PTAP inh	VDR inh	GCN5L2 inh-1	PLK1 PBD inh	USP1-UAF1 inh	others
CCOC(=O)C1CCCN(C(=O)c2cc(-c3ccco3)nc3ccccc23)C1 (stereo unspecified)	-4%	?	28µM*	?	-17%	GCN5L2 inh-2=18*
COc1ccc(Cl)cc1NC(=O)CN(C)S(=O)(=O)c1ccc2c(c1)CCCN2C(C)=O	·	4%	-7%	·	?
Cc1c(/C=C(\CC(=O)O)c2nc3ccccc3s2)cc(C#N)n1C	-4%	?	-13%	27µM*	-15%
O=C(O)c1ccc(-n2cccc2/C=C2/NC(=O)N(c3cccc(Cl)c3)C2=O)cc1	3%	-29%	?	27µM*	-10%	GCN5L2 inh-2=?
CCOc1ccccc1C(=O)NCC(c1ccc(N(C)C)cc1)N1CCc2ccccc21 (stereo unspecified)	·	6%	1%	·	-23%
CCN1CCN(C(c2cccc(OC)c2)c2sc3nc(C)nn3c2O)CC1 (stereo unspecified)	0%	-9%	-2%	6%	0%
COCCCn1c(=S)[nH]c2ccc(N3CCOCC3)cc2c1=O	-1%	6%	?	-2%	-22%	GCN5L2 inh-2=32*
CNC(=O)NC(=O)C(C)OC(=O)c1c2c(nc3ccccc13)/C(=C/c1cccs1)CC2 (stereo unspecified)	?	-6%	14µM*	-24%	4%	GCN5L2 inh-2=?
CCS(=O)(=O)C1=NN2C(=N)/C(=C\c3ccc(OS(=O)(=O)c4ccccc4)cc3)C(=O)N=C2S1	-16%	50µM*	14µM*	21µM*	-23%	GCN5L2 inh-2=10*
Cc1cc2nnc(SC(C)C)n2c2ccccc12	-1%	-3%	-1%	2%	5%
O=C(COC(=O)c1ccccc1)Nc1ncc([N+](=O)[O-])s1	-5%	-25%	?	21µM*	-8%	GCN5L2 inh-2=4.6*
Cc1sc(/N=C/c2c(O)ccc3ccccc23)c(C#N)c1C	·	·	2%	·	·
O=C(CCN1C(=O)C2C3C=CC(C3)C2C1=O)Nc1ccccn1 (stereo unspecified)	-2%	2%	·	2%	-16%
Cc1cc(C=O)c(C)n1-c1ccc(Cl)c(C(=O)O)c1	-8%	9%	-15%	11µM*	-21%
COc1ccc(N2CCCC2)c(NC(=O)c2ccc(Br)o2)c1	-1%	5%	-6%	-3%	-26%
c1cc(N2CCOCC2)ccc1-c1ccc2nncn2c1	·	·	·	-5%	·
Cc1c(C)n(CCC#N)c2ccccc12	-2%	9%	-1%	-6%	-18%
COc1cccc(OC)c1C(=O)NCCc1ccccc1	-2%	-5%	·	-3%	-15%
CCOC(=O)c1sc2nccc(N(C)C)c2c1N=CNOC	1%	?	-4%[0.501 µM]	15µM*	-21%
COc1ccc(S(=O)(=O)N2CCN(C(=O)c3cc4c(s3)CCC4)CC2)cc1	-3%	-16%	16µM*	?	?	GCN5L2 inh-2=18*
COc1cccc(CNC(=O)[C@@H]2CCCN2C(=O)[C@@H]2CCCN2C(=O)c2ccc(Cl)cc2)c1	·	·	·	-15%	·
CC(C(=O)N1CCOCCOCCOCCOCCOCC1)N1C(=O)c2ccccc2C1=O (stereo unspecified)	-3%	-18%	-15%	-14%	-29%
O=C(Cc1ccc(Cl)cc1Cl)Nc1cccc(S(=O)(=O)Nc2ccccc2F)c1	0%	?	?	1.2µM*	-3%	GCN5L2 inh-2=?
COc1cc(CCc2ccccc2)c(C(=O)O)c(O)c1C/C=C(/C)CCC=C(C)C	-21%	5%	14µM*	24µM*	?	GCN5L2 inh-2=11*
CCCCCS(=O)(=O)c1oc(-c2cccs2)nc1S(=O)(=O)c1ccc(C)cc1	·	?	-17%	·	?
SMILES	TSG101-PTAP inh	VDR inh	GCN5L2 inh-1	PLK1 PBD inh	USP1-UAF1 inh	others
Cc1ccc(CNC(=O)c2nn(-c3ccc(Cl)cc3)nc2CO)cc1	·	2%	1%	·	-15%
O=Cc1ccc(N2N=C(c3ccccc3)CC2c2ccccc2)cc1 (stereo unspecified)	7%	17%	1%	2%	-20%
O=C(Cn1nc(C(=O)O)c2ccccc2c1=O)Nc1ccc(F)cc1F	-8%	0%	0%	-2%	-25%
Cc1ccc2c(c1C)NC(C(=O)O)C1CC=CC21 (stereo unspecified)	-6%	25%	22µM*	19µM*	?	GCN5L2 inh-2=14*
Cc1ccc(C(=O)N2CCC2(C)C(=O)NC(C)C)cc1 (stereo unspecified)	·	·	·	-8%	·
CCN(CC)C(=O)COC(=O)c1cc(-c2ccco2)nc2ccccc12	-6%	12%	?	?	-11%	GCN5L2 inh-2=32*
Cc1ccc(S(=O)(=O)NC(C(=O)Oc2ccc3c(C(F)(F)F)cc(=O)oc3c2)c2ccccc2)cc1 (stereo unspecified)	-10%	0%	?	-8%	-3%	GCN5L2 inh-2=?
Cc1ccccc1-c1nc2c(=O)n(C)c(=O)nc-2n(C)n1	·	-22%	·	·	·
CC1(C)C2CCC(C2)C1C/C=N/NC(N)=S (stereo unspecified)	0%	-3%	0%	-15%	-12%
CC(=O)N1CCC2(CCN(Cc3cc(C(F)(F)F)cc(C(F)(F)F)c3)CC2)CC1	·	-20%	-6%	·	·
CC(O)c1cccc(-c2ccc(CN3C[C@]4(CO)O[C@@H](CO)C[C@@H]4S3(=O)=O)cc2)c1 (stereo partly specified)	-1%	?	-5%	27µM*	-23%
COC(=O)CN=Cc1c(C)[nH]n(-c2ccccc2)c1=O	-1%	14%	0%	0%	-6%
COc1ccc(CNC(=O)c2nc(S(=O)(=O)Cc3ccccc3)ncc2Cl)cc1	2%	?	0%	24µM*	-12%
CCOc1ccccc1NC(=O)c1ccc2c(Cl)c3c(nc2c1)CCCC3	·	14%	-6%	·	-29%
Cc1ccccc1CNC(=O)c1nn(-c2ccccc2F)nc1CO	·	-5%	4%	·	-3%
CC1(C)CC(=O)C2=C(C1)NC(Nc1nc3ccccc3o1)=NC2c1ccccc1Cl (stereo unspecified)	·	-5%	·	·	·
CCOC(=O)c1cnc2cc(C)nn2c1-c1ccccc1	-4%	9%	40µM*	-4%	-21%	GCN5L2 inh-2=14*
COc1cc(/C=C2\CCc3c2nc2ccccc2c3C(=O)O)cc(OC)c1OC	-2%	-26%	13µM*	17µM*	-26%	GCN5L2 inh-2=20*
COc1ccc(Cl)cc1C(=O)NNC(=O)C1COc2ccccc2O1 (stereo unspecified)	0%	-22%	-7%	24µM*	-19%

Bioassay records from PubChem.
